Screening results as filed in PubChem BioAssay.
KDM5B inh – Primary screen for KDM5B Histone Demethylases FDH-coupled qHTS; Potency, µM (top dose mostly 57.7 µM), usual class: inhibitors; KDM5B demethylase, FDH-coupled NADH fluorescence (FDH is formaldehyde dehydrogenase); 220,000 compounds, 2.6% hits; active = well fitted inhibition curve with a large enough effect; note: nearly all actives have a fitted effect of over 70% in size
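Inhibition is measured as reduced NADH fluorescence generation from FDH coupling to formaldehyde release. Truncated KDM5BΔAP at 200 nM final acts on H3K4me3 peptide (12.5 µM in substrate mix) in pH 7.5 HEPES buffer with Tween-20, 30 min, room temperature.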
Hits are given with their value. The full list was thinned out, with hits kept by preference.

Screening CN(CC(=O)Nc1ccc(F)cc1)C(=O)COc1ncnc2scc(-c3ccc(Cl)cc3)c12 returned KDM5B inh inactive.
For O=Cc1cn[nH]c1-c1cccnc1 the results were KDM5B inh inactive.
Screening Cc1cccc(C(=O)NC(NC(C)C)C(Cl)(Cl)Cl)c1 (stereo not given) returned KDM5B inh inactive.
`O=C1CCN(S(=O)(=O)c2ccccc2)CCCN(C(=O)C2CCOCC2)CCN1` gave KDM5B inh inactive.
Screening O=C(O)C1(O)CCN(c2ncc(F)c(N3CCOCC3)n2)CC1 returned KDM5B inh 28µM.
For Cc1nc(N(C)C)ncc1C(=O)N[C@@H]1CCNC[C@H]1O the results were KDM5B inh 14µM.
`Cc1cc(S(=O)(=O)Nc2cccc(C(F)(F)F)c2)sc1C(=O)O` gave KDM5B inh inactive.
Screening O=C1CCCC2=C1C(c1ccccc1F)c1c([nH]n(-c3ccccc3)c1=O)N2 (stereo not given) returned KDM5B inh inactive.
COc1ccc(OCCNC(=O)c2cnc3ccccc3n2)cc1 was read as KDM5B inh inactive.
`O=[N+]([O-])c1cccc(/C=N/Nc2nnc(Cl)c3ccccc23)c1` gave KDM5B inh inactive.
COc1ccc(-c2ccc3nnc(CNC(=O)c4ccccc4Cl)n3n2)cc1 was read as KDM5B inh 28µM.
Screening O=[S+]1([O-])NC2(CCN(Cc3cccnc3)CC2)COc2ccccc21 returned KDM5B inh inactive.
Screening CCC(C(=O)NCCn1ccn2nc(-c3cccc(OC)c3)cc2c1=O)c1ccccc1 (stereo not given) returned KDM5B inh inactive.
`CN(Cc1ccc(C(N)=O)cc1)C(=O)c1cc2ccccc2[nH]1` gave KDM5B inh inactive.
`O=C(c1nc2sccn2c1Br)N1CCCC1` gave KDM5B inh inactive.
`CC1Cc2ccccc2N1C(=O)CSc1ncc(C(F)(F)F)cc1Cl` (stereo not given) gave KDM5B inh inactive.
For CN(C)CCNC(=O)c1nc(-c2ccc(N3CCN(C)CC3)cc2)cc2c1ccn2C the results were KDM5B inh inactive.
`COc1ccc2[nH]c(=O)c(CCC(=O)NCCN3CCCCCC3)cc2c1` gave KDM5B inh 28µM.
`Cc1nnc(-c2cc(-c3ccc(CO)cc3)ccn2)n1Cc1ccncc1` gave KDM5B inh inactive.
For Cn1cnc2ccc(-c3ccncc3)nc2c1=O the results were KDM5B inh inactive.
CC(C)c1ncc(-c2cc(C(=O)N(C)C(C)C)c3ccc(F)cc3n2)cn1 was read as KDM5B inh inactive.
Screening CS(=O)(=O)N1CCCC(C(=O)NCc2ccccn2)CCNC(=O)CC1 (stereo not given) returned KDM5B inh inactive.
Screening COc1ccc(Cl)cc1NC(=O)Nc1ccc2c(c1)oc(=O)n2C returned KDM5B inh inactive.
`COc1cc(F)cc(-c2cnc3[nH]cc(CC(=O)N4CCOCC4)c3c2)c1` gave KDM5B inh 35.5µM.
CCC[C@H]1CN(CC(=O)NCCc2ccc(F)cc2)C[C@@H]1NC(C)=O was read as KDM5B inh inactive.
Screening O=C(NCc1cccc(F)c1)c1cc2c(s1)CCN(C(=O)c1ccccc1)C2 returned KDM5B inh inactive.
COc1ccc(Cl)cc1NC(=O)N1CCN(c2ccc(=O)n(-c3ccc(C)c(C)c3)n2)CC1 was read as KDM5B inh inactive.
`CC(C)(C)CN1CCNc2cc(Nc3cccnc3)ncc2C1` gave KDM5B inh inactive.
O=C1NC2(CCN(Cc3ccsc3)C2)Oc2ccccc21 (stereo not given) was read as KDM5B inh inactive.
Screening Cc1cc(C)c(CNC(=O)c2nc(-c3ccccc3C)cc3c2ccn3C(C)C)c(=O)[nH]1 returned KDM5B inh inactive.
COc1ccc(-c2cnc(Nc3cccnc3)c3c2CCO3)cn1 was read as KDM5B inh inactive.
COc1ccc(-c2cc3nc4c(c(=O)n3[nH]2)CN(C(=O)c2ccc(Cc3c(C)noc3C)o2)CC4)cc1 was read as KDM5B inh 28µM.
Screening COc1cnc(CSc2nc(C)cc(C)n2)cc1OCC(=O)N1CCc2ccccc21 returned KDM5B inh inactive.
Screening CCOc1cc2c(cc1NC(=O)CCc1ccco1)OC(C)C2 (stereo not given) returned KDM5B inh inactive.
Screening O=C(NC[C@H]1OC[C@@H](NC2CCCCC2)[C@@H]1O)c1ccncc1 returned KDM5B inh inactive.
`CCOC1CCOC2(CCN(C(=O)c3ccco3)CC2)C1` (stereo not given) gave KDM5B inh inactive.
Screening O=C(c1nc(-c2ccc(F)cc2)c2ccccn12)N1CCN(c2ncccn2)CC1 returned KDM5B inh 28µM.
COc1ccc2[nH]c(C(=O)N3C[C@@H](CO)[C@H](c4ccncc4)C3)cc2c1 was read as KDM5B inh 32µM.
For Oc1ccccc1CN1C[C@H](O)C[C@H]1c1nc(-c2ccccc2)no1 the results were KDM5B inh inactive.
CC(NC(=O)C1CCCCC1)c1ccncc1 (stereo not given) was read as KDM5B inh inactive.
